Test results published in PubChem BioAssay (NCI).
The panel holds about 83,000 compounds, 20% with a hit somewhere; the sample as a whole holds those more often.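 Each cell line was grown in a 96-well plate and treated with one concentration of compound for 48 hours. Values below 10 were considered active.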 Calls of active or inactive are those of the source.

Key:
Test in all cases: NCI-60 one-dose screen, 48 h (100 = growth as untreated, 0 = no growth, -100 = all killed)
Settings in all cases: 10 µM unless noted
NCI-H23 lung = tested on: NCI-H23 lung
NCI-H226 lung = tested on: NCI-H226 lung
HOP-62 NSCLC = tested on: HOP-62 NSCLC
NCI-H460 lung = tested on: NCI-H460 lung
NCI-H522 lung = tested on: NCI-H522 lung
A549/ATCC NSCLC = tested on: A549/ATCC NSCLC
786-0 renal = tested on: 786-0 renal
COLO 205 colon = tested on: COLO 205 colon
DU-145 prostate = tested on: DU-145 prostate
K-562 leukemia = tested on: K-562 leukemia
MALME-3M melanoma = tested on: MALME-3M melanoma
MDA-MB-231 breast = tested on: MDA-MB-231 breast
RXF 393 renal = tested on: RXF 393 renal
SF-268 CNS = tested on: SF-268 CNS
SF-295 CNS = tested on: SF-295 CNS
SF-539 CNS = tested on: SF-539 CNS
UACC-257 melanoma = tested on: UACC-257 melanoma
M14 melanoma = tested on: M14 melanoma
HCT-15 colon = tested on: HCT-15 colon
NCI-H322M lung = tested on: NCI-H322M lung

Measured: growth

CCCCC1Nc2nc(SC)n(C)c(=O)c2CN(Cc2ccccc2)C1=O (configuration not stated)
inactive: NCI-H23 lung 98.4% | NCI-H226 lung 84.9% | HOP-62 NSCLC 97.9% | NCI-H460 lung 104% | NCI-H522 lung 76% | A549/ATCC NSCLC 94.5% | 786-0 renal 78.4% | COLO 205 colon 112% | DU-145 prostate 112% | K-562 leukemia 141% | MALME-3M melanoma 132% | MDA-MB-231 breast 94.5% | RXF 393 renal 77.2% | SF-268 CNS 100% | SF-295 CNS 94.9% | SF-539 CNS 85.2% | UACC-257 melanoma 90.1% | M14 melanoma 89.8% | HCT-15 colon 81.9%

N#CCCN(CCO)c1ccccc1
inactive: NCI-H226 lung 94.6% | NCI-H322M lung 93.7% | HOP-62 NSCLC 95% | NCI-H460 lung 105% | NCI-H522 lung 80.6% | A549/ATCC NSCLC 98.9% | 786-0 renal 96.2% | COLO 205 colon 104% | DU-145 prostate 116% | K-562 leukemia 98.3% | MALME-3M melanoma 96.8% | MDA-MB-231 breast 106% | RXF 393 renal 105% | SF-268 CNS 111% | SF-539 CNS 104% | UACC-257 melanoma 99.8% | M14 melanoma 102% | HCT-15 colon 102%

O=C(/C=C/c1cccnc1)NCCCCC1CCCN(C(=O)c2ccccc2)C1 (configuration not stated)
inactive: NCI-H226 lung 98.5% | NCI-H322M lung 65.3% | HOP-62 NSCLC 85.1% | NCI-H460 lung 29% | A549/ATCC NSCLC 49% | 786-0 renal 71.7% | DU-145 prostate 33.4% | MALME-3M melanoma 83.7% | MDA-MB-231 breast 82.6% | RXF 393 renal 109% | SF-268 CNS 74% | SF-539 CNS 28% | UACC-257 melanoma 109% | M14 melanoma 18.7% | HCT-15 colon 42%
active: NCI-H522 lung 1.41% | SF-295 CNS 4.84%

ClC1=C(Cl)C(Cl)=C(Cl)C1=Cc1ccc(Cl)cc1
inactive: NCI-H226 lung 87.7% | NCI-H322M lung 107% | HOP-62 NSCLC 47.4% | NCI-H522 lung 27.5% | COLO 205 colon 13.5% | MDA-MB-231 breast 14.3% | RXF 393 renal 20.5% | SF-295 CNS 34.2% | SF-539 CNS 91.2% | HCT-15 colon 66.5%
active: NCI-H460 lung -63.4% | 786-0 renal -43% | DU-145 prostate -75.4% | K-562 leukemia -0.422% | MALME-3M melanoma -2.75% | SF-268 CNS -69.3% | M14 melanoma -47.6%

Cc1ccc(NC(=O)CSc2nnc3n(Cc4ccccc4)c(=O)c4c(C)c(C(N)=O)sc4n23)cc1
inactive: NCI-H226 lung 28.9% | NCI-H322M lung 46.2% | NCI-H522 lung 31.5% | A549/ATCC NSCLC 77.7% | 786-0 renal 16.9% | DU-145 prostate 39% | MALME-3M melanoma 11.4% | RXF 393 renal 79.9% | SF-268 CNS 55.8% | SF-295 CNS 53% | UACC-257 melanoma 56.4% | M14 melanoma 60.5% | HCT-15 colon 84.4%
active: HOP-62 NSCLC -7.47% | NCI-H460 lung -40.9% | MDA-MB-231 breast -6.14%

COc1cc(/C=C2\COc3ccc(O)cc3C2=O)cc(OC)c1
active: K-562 leukemia 5.63%
inactive: NCI-H226 lung 94.9% | NCI-H322M lung 90.8% | HOP-62 NSCLC 86% | NCI-H460 lung 82.4% | NCI-H522 lung 32.3% | A549/ATCC NSCLC 92.3% | 786-0 renal 87.6% | DU-145 prostate 72% | MALME-3M melanoma 70.3% | MDA-MB-231 breast 77% | SF-268 CNS 85.2% | SF-295 CNS 93.4% | SF-539 CNS 80.7% | UACC-257 melanoma 82.1% | HCT-15 colon 37.9%

O=C1NCC(Nc2ccc(Br)cc2Cl)C(=O)N1 (configuration not stated)
inactive: NCI-H226 lung 109% | NCI-H322M lung 126% | HOP-62 NSCLC 113% | NCI-H460 lung 112% | NCI-H522 lung 93% | A549/ATCC NSCLC 122% | 786-0 renal 103% | COLO 205 colon 98% | DU-145 prostate 119% | K-562 leukemia 95.5% | MDA-MB-231 breast 104% | RXF 393 renal 112% | SF-268 CNS 105% | SF-295 CNS 118% | SF-539 CNS 98.9% | UACC-257 melanoma 160% | M14 melanoma 93.8% | HCT-15 colon 107%

Clc1ccc2c(Nc3ccc4oc(NCCN5CCCC5)nc4c3)ccnc2c1
inactive: NCI-H226 lung 101% | NCI-H322M lung 90.1% | HOP-62 NSCLC 109% | NCI-H460 lung 96.4% | NCI-H522 lung 98.5% | A549/ATCC NSCLC 92.9% | COLO 205 colon 84.4% | DU-145 prostate 71.1% | K-562 leukemia 20.8% | MALME-3M melanoma 105% | MDA-MB-231 breast 37.3% | RXF 393 renal 81.8% | SF-268 CNS 72.5% | SF-295 CNS 106% | SF-539 CNS 47.6% | UACC-257 melanoma 108% | M14 melanoma 50.7% | HCT-15 colon 49.3%

O=C1CC(C(F)(F)F)=NN1C(=O)c1nn(-c2ccc(Cl)cc2)cc1O
inactive: NCI-H226 lung 79.8% | NCI-H322M lung 15.6% | HOP-62 NSCLC 70.2% | NCI-H460 lung 71.2% | NCI-H522 lung 89.9% | A549/ATCC NSCLC 91.2% | 786-0 renal 97.7% | COLO 205 colon 125% | DU-145 prostate 83.6% | K-562 leukemia 96.7% | MALME-3M melanoma 146% | MDA-MB-231 breast 81.9% | RXF 393 renal 78.1% | SF-268 CNS 56.7% | SF-295 CNS 81.3% | SF-539 CNS 82.7% | UACC-257 melanoma 111% | HCT-15 colon 69.9%
